Screens as filed in PubChem.
PostGolgi ctrl: growth of the yeast control strain, post-Golgi counter-screen. hit rate 5% among 98,000. inhibition, % at 10 µM. efflux-deficient yeast background strain, growth absorbance A615, 16 h
CYP2C9 inhib: blocks human cytochrome P450 2C9 | hit rate 20% among 96,000 | inhibition, % at 5 µM | CYP2C9 Supersomes, luciferin-H conversion, luminescence | P11712;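 active means blocking of liver enzyme CYP2C9 beyond about 50% at 5 µM, limit read from the data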
Target sequence (P11712 whole entry, looked up): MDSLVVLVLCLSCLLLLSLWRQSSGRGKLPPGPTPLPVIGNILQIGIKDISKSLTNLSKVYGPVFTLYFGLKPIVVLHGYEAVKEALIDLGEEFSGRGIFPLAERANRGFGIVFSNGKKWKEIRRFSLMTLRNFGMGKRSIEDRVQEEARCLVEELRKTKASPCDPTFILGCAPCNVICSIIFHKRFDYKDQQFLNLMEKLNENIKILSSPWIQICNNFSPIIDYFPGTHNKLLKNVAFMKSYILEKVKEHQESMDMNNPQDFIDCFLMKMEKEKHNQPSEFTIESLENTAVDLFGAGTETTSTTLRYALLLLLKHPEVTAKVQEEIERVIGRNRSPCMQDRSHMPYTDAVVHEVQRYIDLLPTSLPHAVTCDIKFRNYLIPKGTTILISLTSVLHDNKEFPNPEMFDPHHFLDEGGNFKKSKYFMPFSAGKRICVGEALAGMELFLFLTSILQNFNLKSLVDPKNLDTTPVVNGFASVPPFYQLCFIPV
CYP2C19 inhib: blocks human cytochrome P450 2C19; P33261; CYP2C19 Supersomes, luciferin-H EGE luminescence, 30 min; inhibition, % at 5 µM; hit rate 21% among 96,000;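 active means CYP2C19 inhibition above a set limit at 5 µM in the primary screen, cut at about 50% in these data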;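 further: plate controls were negative control wells for no effect and 2.5 mM tranylcypromine positive control for full effect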
CYP2C9 activ: CYP2C9 (human) activation | P11712 | recombinant CYP2C9, luciferin-H conversion, luminescence; hits give high values; factor 1 = untreated enzyme, 0 = blocked | activation factor at 5 µM | hit rate 1.4% among 96,000;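 active means activation factor of 2 or more for CYP2C9 at a 5 µM dose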;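 further: 0 = sulfaphenazole-blocked wells and 1 = vehicle-only wells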
CYP2C19 act: cytochrome P450 2C19 (human) activation; P33261; recombinant CYP2C19, luciferin-H EGE luminescence; hits give high values; 0 = fully inhibited enzyme, 1 = untreated enzyme; activation factor at 5 µM; 96,000 tested, under 10 active; AID 1025;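 active means activation factor of at least 2 at 5 µM in the primary screen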;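 further: 0 = wells with 2.5 mM tranylcypromine and 1 = vehicle-only wells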
PostGolgi yeast: growth inhibition of a yeast mutant, post-Golgi transport screen; post-Golgi transport phenotypic cell assay; inhibition, % at 10 µM; hit rate 0.9% among 98,000; AID 739;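 further: yeast cells grown in 1536-well plates; yeast grown about 18 h at 30C before absorbance read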
* = called active by the depositor; · = not tested or not shown. Hits are enriched below; roughly 32% of the tested compounds scored in any of these assays. Unless noted, no stated cut-off is given here; in the data, active means inhibition above about 30%; inactive means the rest.

SMILES	PostGolgi ctrl	CYP2C9 inhib	CYP2C19 inhib	CYP2C9 activ	CYP2C19 act	PostGolgi yeast
COc1ccc2oc(=O)c(C(=O)N3CCN(c4ccccc4C)CC3)cc2c1	8	0	1	1	1	3
COC(=O)CSc1ccc2nnc(-c3ccc(F)cc3)n2n1	-2	50	4	0.5	1	16
CCCCCNC(=O)C(C)Sc1ccc(Cl)cc1 (stereo unspecified)	2	45	37	0.6	0.6	3
[O-]/[N+](=C/c1ccc(F)cc1)c1ccccc1	33*	-20	-3	1.2	1	10
CC(Nc1nc(N2CCN(S(C)(=O)=O)CC2)nc2ccccc12)c1ccccc1 (stereo unspecified)	-12	·	·	·	·	10
COC(=O)C1=C(C)OC(N)=C(C#N)C1c1ccc(OC)c(CSc2ccccn2)c1 (stereo unspecified)	22	89*	79*	0.1	0.2	7
CCn1c(=O)c(=O)[nH]c2cc(C(=O)NC3CCCc4ccccc43)ccc21 (stereo unspecified)	1	6	7	0.9	0.9	2
CCOc1cc(NC(=S)Nc2ccccc2)c(OCC)cc1NC(=O)c1ccccc1	-9	4	-6	1	1.1	0
O=S(=O)(c1ccccc1Cl)N1CCCC1c1nc(-c2ccccc2Cl)no1 (stereo unspecified)	12	13	58*	0.9	0.4	-6
CC1CCN(S(=O)(=O)c2ccc3c(c2)c(=O)c(C(=O)N2CCCCC2)cn3C)CC1	8	1	0	1	1	2
COC(=O)c1ccc(-c2sc3nc(N4CCOCC4)c4c(c3c2N)CCCC4)o1	6	55*	57*	0.4	0.4	8
O=C(OCc1ccccc1Cl)c1cccnc1Cl	9	-84	29	1.8	0.7	9
O=C(c1ccccc1)n1nc(-c2ccccc2)nc1NCc1ccco1	8	47	33	0.5	0.7	0
CCCOC(=O)NC(CC)COC(=O)Nc1cc(C)ccc1C (stereo unspecified)	33*	25	70*	0.8	0.3	2
Nc1cc(=O)[nH]c(SCCNS(=O)(=O)c2ccccc2)n1	6	-3	-2	1	1	0
Cn1c(CN2CCOCC2)nnc1SCC(=O)NC1CCCCC1	3	·	·	·	·	13
Cc1cc(C(F)(F)F)c2c(N)c(C(=O)Nc3cc(C)on3)sc2n1	-2	11	4	0.9	1	8
CCN(CC)C(=O)N1CCN(S(=O)(=O)c2ccc(C)c(C)c2)CC1	5	-123	98*	2.2*	0	-1
N#Cc1c(N)nc(SCC(=O)NC2CCCCC2)c(C#N)c1-c1ccc(Cl)cc1	10	-10	-5	1.1	1.1	-1
Cc1c(C(=O)Nc2ccncc2)sc2nc(-c3ccc(F)cc3)cn12	-7	74*	45	0.3	0.6	-2
CCCOc1ccc([N+](=O)[O-])cc1C1NC(=S)NC(c2ccccc2)=C1C(=O)OCC (stereo unspecified)	25	67*	20	0.3	0.8	3
COc1ccccc1N1CCN(S(=O)(=O)c2ccc(Cl)s2)CC1	0	96*	97*	0	0	-7
COc1ccccc1N1CCN(S(=O)(=O)c2ccc(F)cc2)CC1	21	82*	91*	0.2	0.1	18
Cc1ccc(NC(=O)C(C)Sc2nnc(-c3cccnc3)o2)cc1 (stereo unspecified)	-2	8	9	0.9	0.9	-3
COc1ccc(C2C(=O)N(C3CCCCC3)CC(=O)N2C2CCCCC2)cc1 (stereo unspecified)	6	53*	31	0.5	0.7	2
SMILES	PostGolgi ctrl	CYP2C9 inhib	CYP2C19 inhib	CYP2C9 activ	CYP2C19 act	PostGolgi yeast
O=C(CCn1cnc2ccccc2c1=O)Nc1nc2c(s1)CCCC2	4	45	15	0.6	0.8	0
CCOC(=O)N1CCN(C(=O)CCSCCc2ccncc2)CC1	2	32	63*	0.7	0.4	-2
COc1ccccc1OCCCCCc1c(C)n[nH]c1C	4	13	54*	0.9	0.5	-13
Cc1ccccc1NS(=O)(=O)c1ccc2[nH]cc(C(=O)NCCCN3CCOCC3)c(=O)c2c1	5	38	0	0.6	1	13
Cc1ccc(Cl)cc1N1CCN(C(=O)C2CCN(S(=O)(=O)c3cccnc3)CC2)CC1	13	55*	61*	0.5	0.4	-6
CC(C)(C)c1ccc(NC(=O)COC(=O)C2=COCCO2)cc1	-2	46	25	0.5	0.7	-6
O=C(c1ccc2c(c1)OCO2)N1CCCC(c2ccccc2)C1 (stereo unspecified)	22	8	87*	0.9	0.1	17
Cc1c(Cl)ccc2c1NC(=O)[C@]21[C@@H]2C(=O)N(Cc3ccccc3)C(=O)[C@@H]2[C@@H]2CCCN21	18	73*	66*	0.3	0.3	1
CC(Oc1ccccc1)C(=O)Nc1cccc(-c2nc3ccccc3[nH]2)c1 (stereo unspecified)	15	98*	79*	0	0.2	-6
O=S1(=O)C=C(SCc2ccc(Cl)c(Cl)c2)Nc2ccccc21	16	71*	68*	0.3	0.3	-16
CSCC[C@H](NC(=O)CCNC(C)=O)c1nc2ccccc2[nH]1	0	-12	-2	1.1	1	18
O=C(O)COc1ccc2c(-c3ccccc3)cc(=O)oc2c1	·	-8	5	1.1	1	·
O=C(Nc1ccccc1)N(Cc1ccc2c(c1)OCO2)Cc1nc2ccccc2c(=O)[nH]1	5	60*	15	0.4	0.8	-6
O=C(c1ccc(Cl)cc1)c1cc(-c2ccccn2)c(N2CCOCC2)s1	49*	49	13	0.5	0.9	4
COc1cccc(-c2nnc(SCC(=O)N3CC(C)CC(C)C3)o2)c1 (stereo unspecified)	4	-17	65*	1.2	0.4	-3
Cc1ccc(NC(=O)CSCC(=O)Nc2ncc3c(n2)CC(c2ccco2)CC3=O)cc1 (stereo unspecified)	4	62*	25	0.4	0.8	-5
CCOCCOCCC(C(=O)OCC)P(=O)(c1ccccc1)c1ccccc1 (stereo unspecified)	8	-12	-7	1.1	1.1	-1
COc1ccc([N+](=O)[O-])cc1NC(=O)CSc1ccccc1	10	-20	93*	1.2	0.1	-8
CCOC(=O)N1CCN(CCC(=O)c2ccc(Cl)cc2)CC1	-8	64*	37	0.4	0.6	1
C=CCn1c(CCNC(=O)c2ccccc2F)nnc1SCc1nc2ccccc2c(=O)[nH]1	12	32	1	0.7	1	-1
O=C(Nc1cccc(Cl)c1)c1ccc(-n2cncn2)c([N+](=O)[O-])c1	1	100*	100*	0	0	-3
CC1=C(C(=O)Nc2ccc(F)cc2)C(c2cccc(C)c2)n2nc(CCCO)nc2N1 (stereo unspecified)	0	14	-4	0.9	1	-3
O=C(Nc1ccccc1)N1CCC(c2nc(-c3ccc(S(=O)(=O)N4CCOCC4)cc3)no2)CC1	13	46	10	0.5	0.9	-5
Cc1nccc2[nH]c(=O)c(C(=O)NCCCN(C)C3CCCCC3)cc12	-5	-2	1	1	1	7
CCN(CC)CCOC(=O)c1ccc(NC(=O)COc2cc(=O)n(CC)c3ccccc23)cc1	0	52*	66*	0.5	0.3	2
